# OvCa metastasis = blocks SKOV3ip1 adhesion and invasion in omental model. 0.1% of 46,000 active. Potency, µM (series often up to 45.8 µM), for the others: top-dose activity change, negative = inhibition, actives largely listed as inhibitors. SKOV3ip1-GFP adhesion/invasion on 3D omental model, fluorescence. AID 1963576;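 note: potency is the fitted concentration of half-maximal effect; plate controls were DMSO wells for no effect and tomatine positive control wells for full effect; nearly all actives have a fitted effect of over 65% in size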
#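 Adhesion/invasion was scored as fixed GFP-labeled SKOV3ip1 cell counts (488/509 nm), normalized to DMSO and tomatine controls. Cancer cells in serum-free medium, with four compound doses (0.36-46 umol/L), sat 2 hr at RT then 16 hr at 37 C on a 48 hr fibroblast/mesothelial/ECM culture.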
# p53null 39C tox = p53 null cell cytotoxicity, nonpermissive temperature; H1299 p53-null (neo) cells, 39C, ATPlite viability, 24 h; 0.97% of 55,000 active; Potency, µM (doses to about 46.1 µM), for inactives: top-dose activity, negative = cell killing, usual class: cytotoxic;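 note: potency is the fitted concentration of half-maximal effect; 0% = DMSO only and -100% = full killing by 100 µM tamoxifen; nearly all actives have a fitted effect of over 50% in size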
#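 Cells seeded at 600/well, 37C overnight. Compound added (up to 46 uM), plates shifted to 39C for 24 hr. ATPlite added, luminescence read after 20 min at room temperature.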
# pS6 MEF inh = reduces mTORC1 signaling in Tsc2 and p53 null MEF cells | Tsc2-/- p53-/- MEF, phospho-rpS6 immunofluorescence/PI, 24 h | Potency, µM (titrated, usually from 38.3 µM), for the others: at the top dose activity change, negative = inhibition, most hits filed as inhibitors | 0.78% of 44,000 active;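 note: potency is the fitted concentration of half-maximal effect; plate controls were DMSO for no effect and rapamycin for full effect; nearly all actives have a fitted effect of over 50% in size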
#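 Read-out: phospho-S6 Alexa-488 intensity over PI intensity per well, scored as % active cells using thresholds from rapamycin (7.5 nM) and DMSO controls. Tsc2-/-, p53-/- MEFs exposed to compound for 24 h; PI cell count recorded as viability.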
# S16 F2sN tox = toxic to S16 Pmp22-F2sN Schwann cells. 0.48% of 43,000 active. S16 Pmp22-F2sN Schwann cells viability, CellTiter-Glo, 24 h. Potency, µM (highest dose often 57.5 µM), for inactives: at the top dose activity change, negative = cytotoxicity, most hits filed as cytotoxic; note: potency is the fitted concentration of half-maximal effect; % is set by controls: 0 for no effect and ±100 for the full control effect; nearly all actives have a fitted effect of over 65% in size
#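 CellTiter-Glo counter-screen, qHTS, 1536-well. Cells: S16(c9) Pmp22-F2sN, 500-1,000/well in DMEM + 10% FBS. Cpd 23 nL pin transfer, 24 h, 37C/5% CO2. Read: luminescence, CCD imager.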
# PMP22 txn prim = modulators of PMP22 gene transcription in S16 Schwann cells; S16 Pmp22-F2sN Schwann cells (luciferase reporters placed in the Pmp22 gene), FLuc/NLuc coincidence luminescence, 24 h; Potency, µM (highest dose often 57.5 µM), for the others: at the top dose activity change, negative = inhibition, usual class: inhibitors; 2% of 43,000 active; AID 1508649; active = clear falling dose curves in both reporters; inconclusive = both reporters move, but less clearly or upward; inactive = either reporter flat; the % is the NLuc reporter signal; note: potency is the fitted concentration of half-maximal effect; % is set by controls: 0 for no effect and ±100 for the full control effect
#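 Transcriptional readout in edited S16(c9) cells: two luciferases reported from the Pmp22 locus, measured in turn after 24 h compound incubation.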
# p53null 32C tox = p53 null cell cytotoxicity, permissive temperature; H1299-neo p53 null cells, ATP luminescence, 24 h, 32C; Potency, µM (highest dose often 46.1 µM), for the others: at the top dose activity change, negative = cytotoxicity, actives largely listed as cytotoxic; 0.62% of 55,000 active;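 note: potency is the fitted concentration of half-maximal effect; 0% = DMSO only and -100% = full killing by 100 µM tamoxifen; nearly all actives have a fitted effect of over 55% in size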
#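 ATP-content luminescence in p53-null H1299-neo cells after 24 h compound exposure (up to 46 uM) at 32C permissive temperature; 0% and 100% killing set by DMSO and 100 uM tamoxifen; Hill-equation AC50.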
# NLuc sat counter = counter-screen for PMP22 expression modulators: NanoLuc inhibition, saturating substrate. shares compounds with PMP22 txn prim. Secreted NLuc enzyme (filtered S16 cell medium), Nano-Glo luminescence. Potency, µM (doses to about 57.5 µM), inactives show at the highest dose activity change, negative = inhibition, actives largely listed as inhibitors. 4% of 690 active. AID 1508638; note: potency is the fitted concentration of half-maximal effect; % is set by controls: 0 for no effect and ±100 for the full control effect
# NLuc Km counter = counter-screen for PMP22 expression modulators: NanoLuc inhibition at Km. shares compounds with PMP22 txn prim. 5% of 690 active. secreted NLuc enzyme, coelenterazine luminescence, Km conditions. AID 1508639. Potency, µM (titrated, usually from 57.5 µM), for the others: at the top dose activity change, negative = inhibition, hits mostly inhibitors; note: potency is the fitted concentration of half-maximal effect; % is set by controls: 0 for no effect and ±100 for the full control effect
# FLuc counter = counter-screen for PMP22 expression modulators: firefly luciferase inhibition; shares compounds with PMP22 txn prim; purified P. pyralis FLuc, luminescence, 10 min; Potency, µM (doses to about 57.5 µM), inactives show at the top dose activity, negative = inhibition, usual class: inhibitors; 690 tested, under 10 active; AID 1508640; note: % of control where 0% means no effect
# Target sequence (P08659 whole entry, looked up): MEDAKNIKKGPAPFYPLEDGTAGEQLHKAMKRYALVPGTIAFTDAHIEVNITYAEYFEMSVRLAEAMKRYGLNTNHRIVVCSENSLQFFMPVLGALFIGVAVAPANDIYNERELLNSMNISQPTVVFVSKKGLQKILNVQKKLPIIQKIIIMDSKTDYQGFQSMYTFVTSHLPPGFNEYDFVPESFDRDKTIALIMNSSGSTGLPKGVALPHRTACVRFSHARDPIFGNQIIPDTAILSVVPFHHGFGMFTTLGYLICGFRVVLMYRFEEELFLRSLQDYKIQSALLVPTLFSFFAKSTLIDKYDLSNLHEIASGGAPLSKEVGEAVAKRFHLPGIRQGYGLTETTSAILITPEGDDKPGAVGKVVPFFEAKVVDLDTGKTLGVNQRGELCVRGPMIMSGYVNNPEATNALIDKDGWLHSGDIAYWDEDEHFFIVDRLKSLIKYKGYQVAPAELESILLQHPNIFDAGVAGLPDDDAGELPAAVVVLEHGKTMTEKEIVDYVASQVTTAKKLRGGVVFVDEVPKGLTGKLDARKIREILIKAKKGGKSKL
# S16 viab conf = S16 Schwann cell cytotoxicity, confirmatory. AID 1508641. 7% of 690 active. shares compounds with PMP22 txn prim. S16 Schwann cells viability, CellTiter-Glo ATP luminescence, 24 h. Potency, µM (titrated, usually from 57.5 µM), for the others: at the top dose activity change, negative = viability loss, actives largely listed as cytotoxic; note: potency is the fitted concentration of half-maximal effect; % is set by controls: 0 for no effect and ±100 for the full control effect
# PMP22 txn conf = PMP22 transcription modulation, confirmatory | shares compounds with PMP22 txn prim | 22% of 690 active | Potency, µM (top dose mostly 57.5 µM), for inactives: at the top dose activity change, negative = inhibition, usual class: inhibitors | S16 Schwann cells Pmp22-F2sN, dual luciferase, 24 h; active = clear falling dose curves in both reporters; inconclusive = both reporters move, but less clearly or upward; inactive = either reporter flat; the % is the FLuc reporter signal; note: potency is the fitted concentration of half-maximal effect
# PMP22 prot conf = rat PMP22 protein level modulation, confirmatory. 95 tested, under 10 active. Potency, µM (doses to about 27.9 µM), for inactives: top-dose activity change, negative = inhibition, hits mostly inhibitors. S16 Schwann cells Pmp22-HiBiT, luminescence, 48 h. shares compounds with PMP22 txn prim
# Target sequence (P25094 whole entry, looked up): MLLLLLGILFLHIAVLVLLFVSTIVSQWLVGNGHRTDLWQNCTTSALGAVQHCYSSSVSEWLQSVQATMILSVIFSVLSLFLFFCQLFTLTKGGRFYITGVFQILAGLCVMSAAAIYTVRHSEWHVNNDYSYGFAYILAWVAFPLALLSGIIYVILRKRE
# * = called active by the depositor; i = inactive; ? = inconclusive; · = no result shown. Hits are enriched below; roughly 3.1% of the tested compounds scored in any of these assays. Unless noted, calls come from the whole dose curve; as a rule, active = well fitted curve in the direction sought with a large enough effect; inconclusive = small, poorly fitted or top-dose-only effect, or another doubt; inactive = no such curve, though single readings can be large; an effect the other way counts as inactive or inconclusive.
SMILES,OvCa metastasis,p53null 39C tox,pS6 MEF inh,S16 F2sN tox,PMP22 txn prim,p53null 32C tox,NLuc sat counter,NLuc Km counter,FLuc counter,S16 viab conf,PMP22 txn conf,others
COc1cccc(C2=C(C(C)=O)Sc3nncn3N2C(C)=O)c1,-17.7%,-1.5%,-10.0%,?,?,-8.5%,·,·,·,·,·,
Cc1ccc(NC(=O)N2CCc3cc(S(=O)(=O)N4CCC(C)CC4)ccc32)cc1F,0.3%,-10.7%,-1.9%,5.7%,8.91µM*,-1.4%,-4.6%,4.7%,-3.9%,?,14.5µM*,PMP22 prot conf=2.8%
Cc1ccc(Cl)cc1N1CCN(C(=O)c2ccc(C)c(-n3c(C)nc4cccnc43)c2)CC1,5.4%,61.9%,-3.0%,?,18.9µM*,15.2%,21.7µM*,19.3µM*,6.6%,-14.3%,?,
Cc1ccc(CNC(=O)Cn2c(=O)n(Cc3ccccc3)c(=O)c3sc4ccccc4c32)cc1,32.3%,-7.3%,0.9%,4.5%,13.4µM*,-2.0%,-1.1%,7.0%,8.6%,-19.5%,19.3µM*,
CCOc1ccccc1Nc1sc(C(=O)c2ccc(Cl)cc2)c(N)c1C#N,12.7%,11.1%,-2.8%,1.2%,15µM*,-7.0%,-0.2%,3.9%,-2.5%,0.6%,-1.6%,
Cc1ccccc1C(C(=O)NC1CCCCC1)N(C(=O)CNc1ccc(C#N)cc1)c1cccc(F)c1 (configuration not stated),0.4%,·,·,·,·,·,·,·,·,·,·,
C#CCn1c(=NC(=O)c2ccc3c(c2)OCCO3)sc2cc(OC)c(OC)cc21,-3.3%,-14.7%,14.2%,2.9%,?,5.6%,·,·,·,·,·,
CCOC(=O)c1ccc(N2C(=O)c3n[nH]c(-c4cccs4)c3C2c2ccc(O)c(OC)c2)cc1 (configuration not stated),i,41.8%,?,?,16µM*,16.8%,?,?,-9.4%,-18.5%,?,
COc1cccc(N2CCN(C(=O)c3ccc(CS(=O)c4cccc(Cl)c4)o3)CC2)c1 (configuration not stated),i,-19.8%,?,-14.0%,5.04µM*,-3.2%,?,?,1.2%,-8.4%,?,
CCOc1ccccc1CNCc1c(C(=O)O)n(Cc2ccccc2)c2cc(OC)ccc12,i,?,-10.6%,0.0%,5.4%,-10.6%,·,·,·,·,·,
Cn1cc(-c2[nH]c3cc(NC(=O)[C@H](N)C4CCCCC4)cc4c3c2C=NNC4=O)cn1,21.9%,·,·,·,·,·,·,·,·,·,·,
CCc1ccccc1NC(=O)Cn1c(=O)n(Cc2ccco2)c(=O)c2sc3ccccc3c21,-6.5%,2.8%,5.0%,3.9%,?,1.1%,·,·,·,·,·,
Cn1nc(C(=O)NCc2ccc(Cl)cc2)c2c1-c1ccccc1S(=O)(=O)C2,-5.6%,-7.8%,9.3%,?,15µM*,-2.0%,-9.2%,-16.9%,0.0%,1.6%,?,
Cc1cccc(N2CCN(C(=O)c3cccc(-n4c(C)nc5cccnc54)c3)CC2)c1C,8.4%,-6.2%,-16.2%,0.0%,12.7µM*,6.9%,?,?,4.8%,10.5%,-4.0%,
CCOC(=O)[C@@H](N)CCC(=O)N[C@@H](CSCc1ccccc1)C(=O)N[C@@H](C(=O)OCC)c1ccccc1,4.3%,·,·,·,·,·,·,·,·,·,·,
CCOC(=O)c1cc2c(=O)n3ccccc3nc2n(Cc2ccco2)c1=NC(=O)c1cccc(C)c1,29.8%,6.8%,-1.1%,?,?,-8.0%,·,·,·,·,·,
CCN1CCN(CCCNC(=O)Cn2c(-c3cccs3)cc3ccccc32)CC1,-4.0%,-1.5%,-9.6%,?,?,5.2%,·,·,·,·,·,
CCOc1ccc(CCNc2nc3ccccc3n3c(C)nnc23)cc1OCC,-14.7%,-7.0%,-7.7%,-2.7%,?,7.8%,?,?,0.6%,0.3%,?,
O=C(NCc1cccs1)c1ccc(CSc2nc3cccnc3n2Cc2ccccc2)cc1,0.8%,-17.1%,-4.9%,?,-27.4%,1.3%,·,·,·,·,·,
CCc1c(O)cc(O)c(C(=O)c2ccc(OCCN3CCOCC3)c(OC)c2)c1CC(=O)N(CCOC)CCOC,14.3%,·,·,·,·,·,·,·,·,·,·,
COc1cc2nccc(Oc3ccc(NC(=O)Nc4cc(C)on4)c(Cl)c3)c2cc1OC,4.6%,·,·,·,·,·,·,·,·,·,·,
CCOc1ccc(S(=O)(=O)Nc2nc3ccccc3nc2Nc2ccc(OC)cc2)cc1,-3.9%,15.1%,5.6%,-0.7%,-10.0%,8.9%,·,·,·,·,·,
CC(C)c1cc(C(C)C)c(CC(=O)NS(=O)(=O)Oc2c(C(C)C)cccc2C(C)C)c(C(C)C)c1,-10.7%,·,·,·,·,·,·,·,·,·,·,
CCNC(=O)Nc1ccc2ncc(Nc3ccc(C)cc3)nc2n1,-4.0%,·,·,·,·,·,·,·,·,·,·,

# Compound activity (PubChem BioAssay)
